Measured values reported in PubChem BioAssay.
Activity calls are given as the source filed them.

Key:
[1] = A549 cell viability effects, profiling panel, calcein-AM fluorescence, 48 h, basal (AID 1162); conditions: higher = more signal
[2] = adipocyte viability effects, profiling panel, cell-based, 3T3-L1 adipocytes, calcein-AM fluorescence, 48 h, basal (AID 1163); conditions: 3T3-L1 adipocytes viability, higher = more signal
[3] = HepG2 cell viability effects, profiling panel, calcein-AM fluorescence, 48 h, basal (AID 1164); conditions: higher = more signal
[4] = MM1S cell viability effects, profiling panel, calcein-AM fluorescence, 48 h, basal (AID 1165); conditions: higher = more signal;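 also: viability of MM1S multiple myeloma cells under basal unstimulated conditions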
[5] = basal RPMI8226 viability, no added stimulus, profiling panel, cell-based, calcein-AM fluorescence, 48 h, PK04 Diversity Set (AID 1166); conditions: RPMI8226 myeloma viability, higher = more signal;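 also: cells grown under basal conditions without added stimulus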
[6] = basal HepG2 mitochondrial membrane potential changes, profiling panel, cell-based, JC-1 fluorescence, 24 h, 100 nL compound (AID 1167); conditions: higher = more signal
[7] = basal 3T3-L1 adipocyte mitochondrial potential changes, profiling panel, cell-based, JC-1 fluorescence, 3T3-L1 adipocytes, 24 h, 100 nL compound (AID 1168); conditions: JC-1 mitochondrial fluorescence, higher = more signal, called active from +8 up or from −8 down
[8] = basal RPMI8226 mitochondrial membrane potential changes, profiling panel, cell-based, JC-1 fluorescence, 24 h, 100 nL compound (AID 1169); conditions: RPMI8226 myeloma, JC-1 mitochondrial potential fluorescence, higher = more signal
[9] = basal MM1S mitochondrial membrane potential changes, profiling panel, cell-based, JC-1 fluorescence, 24 h, 100 nL compound (AID 1170); conditions: higher = more signal
[10] = A549 lung cancer cell viability effects, profiling panel, resazurin fluorescence, 24 h, PK04 Diversity Set (AID 1171); conditions: higher = more signal, called active from +8 up or from −8 down
Also: test concentration not given here.

C[C@H]1NC(=O)[C@@]23C(=O)N[C@@H](Cc4ccccc4)C2[C@H](C)[C@@]2(C)O[C@H]2C3/C=C/C/C=C\CNC(=O)[C@@H]2CCCN2C1=O (stereo not given in full)
z-score [1]: -0.197
z-score [2]: 0.286
z-score [3]: -0.0389
z-score [4]: -1.6
z-score [5]: 0.727
z-score [6]: -0.0133
z-score [7]: 0.0802 (inactive)
z-score [8]: 0.263
z-score [9]: -0.507
z-score [10]: 0.437 (inactive)

COc1cc2c(cc1O)C(C1CC1)N(Cc1sc3ccccc3c1Cl)CC2 (stereo not given)
z-score [1]: -4
z-score [2]: 0.0337
z-score [3]: -4.15
z-score [4]: -3.32
z-score [5]: -4.44
z-score [6]: -3.67
z-score [7]: -1.07 (inactive)
z-score [8]: -0.858
z-score [9]: -0.539
z-score [10]: -0.663 (inactive)

C=CCC(OC(C)=O)[C@@H]1[C@@H](N(Cc2ccc(-c3ccccc3)cc2)C(=O)c2cccc3ccccc23)c2cc(OCCCO)ccc2N1C(=O)c1ccc(-c2ccccc2)cc1 (stereo not given in full)
z-score [1]: 0.143
z-score [2]: 0.286
z-score [3]: 0.391
z-score [4]: 0.139
z-score [5]: -0.094
z-score [6]: 3.13
z-score [7]: 0.266 (inactive)
z-score [8]: -0.745
z-score [9]: -0.00624
z-score [10]: 0.126 (inactive)

O=C(CS)NCCCCCCNC(=O)[C@@H]1C[C@@H]2C(=O)NCC(=O)N2[C@@H]1c1cccc(OCCO)c1
z-score [1]: 0.861
z-score [2]: -0.356
z-score [3]: 0.381
z-score [4]: 0.38
z-score [5]: 0.754
z-score [6]: 0.502
z-score [7]: 0.475 (inactive)
z-score [8]: 0.116
z-score [9]: -0.502
z-score [10]: -0.489 (inactive)

C=C(C(=O)CC[C@@H](OC(=O)c1cccnc1)c1ccccc1OCCO)C(C)C
z-score [1]: -0.125
z-score [2]: 0.909
z-score [3]: -0.599
z-score [4]: -1.81
z-score [5]: -1.08
z-score [6]: -1.17
z-score [7]: 0.208 (inactive)
z-score [8]: -0.356
z-score [9]: -1.07
z-score [10]: -0.414 (inactive)

O=C1C[C@@](C(=O)NCC(F)(F)F)(c2ccc([N+](=O)[O-])cc2)[C@@H](c2ccc(CO)cc2I)N1C1CCCCC1
z-score [1]: -0.0922
z-score [2]: 0.665
z-score [3]: -0.644
z-score [4]: -2.28
z-score [5]: -1.65
z-score [6]: 0.548
z-score [7]: -0.226 (inactive)
z-score [8]: -0.521
z-score [9]: -1.02
z-score [10]: 0.324 (inactive)

C=C(COC)/C(=C/C[C@@H](OC(C)=O)c1ccc(OCCO)cc1)c1cnc2ccccc2c1
z-score [1]: 2.32
z-score [2]: 1.86
z-score [3]: 0.109
z-score [4]: -0.83
z-score [5]: -0.175
z-score [6]: 2.42
z-score [7]: -0.502 (inactive)
z-score [8]: -0.612
z-score [9]: -0.701
z-score [10]: 0.0521 (inactive)

C=CCN1C(=O)[C@]2(O[C@H](CCn3cc([C@H](O)c4ccccc4)nn3)[C@@H]([Si](C)(C)c3ccc(OC)cc3)[C@@H]2C)c2cc(N3CCC3=O)ccc21
z-score [1]: -0.668
z-score [2]: 0.87
z-score [3]: -1.39
z-score [4]: -2.05
z-score [5]: -2.95
z-score [6]: 2.75
z-score [7]: 0.85 (inactive)
z-score [8]: -0.949
z-score [9]: 0.507
z-score [10]: -1.71 (inactive)
